Measured values: the supplement of paper PMC4466140

Tests used:
Experiment in all cases: SPOT peptide array binding signal intensity (averaged, normalized) (arbitrary units (background-subtracted, floor 0; scale differs between SH3 domains)); higher = stronger binding of the SH3 domain to the peptide
AgAbp1 = target: AgAbp1
Outline: (§1)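 Spot intensities were captured after detection with anti-GST antibody, an HRP-linked anti-mouse secondary and luminol, and quantified with Genespotter. The probes were GST-fused SH3 domains from four yeast species, produced in E. coli BL21(DE3), purified on glutathione Sepharose and incubated at 10 μg/ml overnight at 4°C on cellulose-bound synthetic 15-mer peptides with cysteines replaced by serines. Binding signal is the normalized, background-subtracted spot intensity averaged over replicates, and its arbitrary units differ between domains.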

AgBbc1 = target: AgBbc1
Outline: as §1

AgBem1-D1 = target: AgBem1-D1
Outline: as §1

AgBzz1-D1 = target: AgBzz1-D1
Outline: as §1

AgBzz1-D2 = target: AgBzz1-D2
Outline: as §1

AgCyk3 = target: AgCyk3
Outline: as §1

AgFus1 = target: AgFus1
Outline: as §1

AgHof1 = target: AgHof1
Outline: as §1

AgHse1 = target: AgHse1
Outline: as §1

AgLsb1 = target: AgLsb1
Outline: as §1

AgLsb4 = target: AgLsb4
Outline: as §1

AgMyo5 = target: AgMyo5
Outline: as §1

AgNbp2 = target: AgNbp2
Outline: as §1

AgRvs167 = target: AgRvs167
Outline: as §1

AgSho1 = target: AgSho1
Outline: as §1

AgSla1-D1-D2 = target: AgSla1-D1-D2
Outline: as §1

AgSla1-D3 = target: AgSla1-D3
Outline: as §1

CaAbp1-D1 = target: CaAbp1-D1
Outline: as §1

CaAbp1-D2 = target: CaAbp1-D2
Outline: as §1

CaBbc1 = target: CaBbc1
Outline: as §1

CaBem1-D1 = target: CaBem1-D1
Outline: as §1

CaBzz1-D1 = target: CaBzz1-D1
Outline: as §1

CaBzz1-D2 = target: CaBzz1-D2
Outline: as §1

CaCyk3 = target: CaCyk3
Outline: as §1

CaFus1 = target: CaFus1
Outline: as §1

CaHof1 = target: CaHof1
Outline: as §1

CaHse1 = target: CaHse1
Outline: as §1

CaLsb1 = target: CaLsb1
Outline: as §1

CaLsb4 = target: CaLsb4
Outline: as §1

CaMyo5 = target: CaMyo5
Outline: as §1

CaNbp2 = target: CaNbp2
Outline: as §1

CaRvs167 = target: CaRvs167
Outline: as §1

CaRvs167-3 = target: CaRvs167-3
Outline: as §1

CaSho1 = target: CaSho1
Outline: as §1

CaSla1-D1-D2 = target: CaSla1-D1-D2
Outline: as §1

CaSla1-D3 = target: CaSla1-D3
Outline: as §1

ScAbp1 = target: ScAbp1
Outline: as §1

ScBbc1 = target: ScBbc1
Outline: as §1

ScBem1-D1 = target: ScBem1-D1
Outline: as §1

ScBzz1-D1 = target: ScBzz1-D1
Outline: as §1

ScBzz1-D2 = target: ScBzz1-D2
Outline: as §1

ScCyk3 = target: ScCyk3
Outline: as §1

ScFus1 = target: ScFus1
Outline: as §1

ScHof1 = target: ScHof1
Outline: as §1

ScHse1 = target: ScHse1
Outline: as §1

ScLsb1 = target: ScLsb1
Outline: as §1

ScLsb2 = target: ScLsb2
Outline: as §1

ScLsb3 = target: ScLsb3
Outline: as §1

ScLsb4 = target: ScLsb4
Outline: as §1

ScMyo3 = target: ScMyo3
Outline: as §1

ScMyo5 = target: ScMyo5
Outline: as §1

ScNbp2 = target: ScNbp2
Outline: as §1

ScPex13 = target: ScPex13
Outline: as §1

ScRvs167 = target: ScRvs167
Outline: as §1

ScSho1 = target: ScSho1
Outline: as §1

ScSla1-D1-D2 = target: ScSla1-D1-D2
Outline: as §1

ScSla1-D3 = target: ScSla1-D3
Outline: as §1

SpAbp1-D1 = target: SpAbp1-D1
Outline: as §1

SpBbc1 = target: SpBbc1
Outline: as §1

SpBzz1-D1 = target: SpBzz1-D1
Outline: as §1

SpBzz1-D2 = target: SpBzz1-D2
Outline: as §1

SpCyk3 = target: SpCyk3
Outline: as §1

SpHof1 = target: SpHof1
Outline: as §1

SpHof1-2 = target: SpHof1-2
Outline: as §1

SpHof1-3 = target: SpHof1-3
Outline: as §1

SpHse1 = target: SpHse1
Outline: as §1

SpLsb1 = target: SpLsb1
Outline: as §1

SpLsb4 = target: SpLsb4
Outline: as §1

SpMyo1 = target: SpMyo1
Outline: as §1

SpNbp2 = target: SpNbp2
Outline: as §1

SpPex13 = target: SpPex13
Outline: as §1

SpRvs167 = target: SpRvs167
Outline: as §1

SpSla1-D1-D2 = target: SpSla1-D1-D2
Outline: as §1

SpSla1-D3 = target: SpSla1-D3
Outline: as §1

TSIEIPKRSPLRFTS
SPOT peptide array binding signal intensity (AgAbp1): 9
SPOT peptide array binding signal intensity (AgBbc1): 41.5
SPOT peptide array binding signal intensity (AgBem1-D1): 9
SPOT peptide array binding signal intensity (AgBzz1-D1): 27
SPOT peptide array binding signal intensity (AgBzz1-D2): 16
SPOT peptide array binding signal intensity (AgCyk3): 1.5
SPOT peptide array binding signal intensity (AgFus1): ≤ 0
SPOT peptide array binding signal intensity (AgHof1): 6.5
SPOT peptide array binding signal intensity (AgHse1): ≤ 0
SPOT peptide array binding signal intensity (AgLsb1): ≤ 0
SPOT peptide array binding signal intensity (AgLsb4): 16.5
SPOT peptide array binding signal intensity (AgMyo5): 2
SPOT peptide array binding signal intensity (AgNbp2): 10.5
SPOT peptide array binding signal intensity (AgRvs167): 2.33
SPOT peptide array binding signal intensity (AgSho1): ≤ 0
SPOT peptide array binding signal intensity (AgSla1-D1-D2): ≤ 0
SPOT peptide array binding signal intensity (AgSla1-D3): ≤ 0
SPOT peptide array binding signal intensity (CaAbp1-D1): 272
SPOT peptide array binding signal intensity (CaAbp1-D2): 81
SPOT peptide array binding signal intensity (CaBbc1): 484
SPOT peptide array binding signal intensity (CaBem1-D1): 12
SPOT peptide array binding signal intensity (CaBzz1-D1): 41
SPOT peptide array binding signal intensity (CaBzz1-D2): 20
SPOT peptide array binding signal intensity (CaCyk3): 58.5
SPOT peptide array binding signal intensity (CaFus1): 42
SPOT peptide array binding signal intensity (CaHof1): ≤ 0
SPOT peptide array binding signal intensity (CaHse1): ≤ 0
SPOT peptide array binding signal intensity (CaLsb1): ≤ 0
SPOT peptide array binding signal intensity (CaLsb4): 27
SPOT peptide array binding signal intensity (CaMyo5): 3

MAMRPIPPLPTESEY
SPOT peptide array binding signal intensity (AgAbp1): 9
SPOT peptide array binding signal intensity (AgBbc1): 8
SPOT peptide array binding signal intensity (AgBem1-D1): 155
SPOT peptide array binding signal intensity (AgBzz1-D1): 7
SPOT peptide array binding signal intensity (AgBzz1-D2): ≤ 0
SPOT peptide array binding signal intensity (AgCyk3): 13
SPOT peptide array binding signal intensity (AgFus1): 55.5
SPOT peptide array binding signal intensity (AgHof1): 87.8
SPOT peptide array binding signal intensity (AgHse1): 38
SPOT peptide array binding signal intensity (AgLsb1): 230
SPOT peptide array binding signal intensity (AgLsb4): 1930
SPOT peptide array binding signal intensity (AgMyo5): ≤ 0
SPOT peptide array binding signal intensity (AgNbp2): 81
SPOT peptide array binding signal intensity (AgRvs167): 308
SPOT peptide array binding signal intensity (AgSho1): 353
SPOT peptide array binding signal intensity (AgSla1-D1-D2): 2
SPOT peptide array binding signal intensity (AgSla1-D3): ≤ 0
SPOT peptide array binding signal intensity (CaAbp1-D1): 35
SPOT peptide array binding signal intensity (CaAbp1-D2): 79
SPOT peptide array binding signal intensity (CaBbc1): 32
SPOT peptide array binding signal intensity (CaBem1-D1): 71
SPOT peptide array binding signal intensity (CaBzz1-D1): 54
SPOT peptide array binding signal intensity (CaBzz1-D2): 39
SPOT peptide array binding signal intensity (CaCyk3): 12
SPOT peptide array binding signal intensity (CaFus1): 226
SPOT peptide array binding signal intensity (CaHof1): 10
SPOT peptide array binding signal intensity (CaHse1): 186
SPOT peptide array binding signal intensity (CaLsb1): 11
SPOT peptide array binding signal intensity (CaLsb4): 1410
SPOT peptide array binding signal intensity (CaMyo5): 35.2
SPOT peptide array binding signal intensity (CaNbp2): 628
SPOT peptide array binding signal intensity (CaRvs167): 528
SPOT peptide array binding signal intensity (CaRvs167-3): ≤ 0
SPOT peptide array binding signal intensity (CaSho1): 596
SPOT peptide array binding signal intensity (CaSla1-D1-D2): 128
SPOT peptide array binding signal intensity (CaSla1-D3): 110
SPOT peptide array binding signal intensity (ScAbp1): 4.5
SPOT peptide array binding signal intensity (ScBbc1): 2
SPOT peptide array binding signal intensity (ScBem1-D1): ≤ 0
SPOT peptide array binding signal intensity (ScBzz1-D1): ≤ 0
SPOT peptide array binding signal intensity (ScBzz1-D2): ≤ 0
SPOT peptide array binding signal intensity (ScCyk3): ≤ 0
SPOT peptide array binding signal intensity (ScFus1): 106
SPOT peptide array binding signal intensity (ScHof1): 304
SPOT peptide array binding signal intensity (ScHse1): ≤ 0
SPOT peptide array binding signal intensity (ScLsb1): 106
SPOT peptide array binding signal intensity (ScLsb2): 19.5
SPOT peptide array binding signal intensity (ScLsb3): 4040
SPOT peptide array binding signal intensity (ScLsb4): 1070
SPOT peptide array binding signal intensity (ScMyo3): 21.5
SPOT peptide array binding signal intensity (ScMyo5): 3
SPOT peptide array binding signal intensity (ScNbp2): 172
SPOT peptide array binding signal intensity (ScPex13): 1090
SPOT peptide array binding signal intensity (ScRvs167): 821
SPOT peptide array binding signal intensity (ScSho1): 543
SPOT peptide array binding signal intensity (ScSla1-D1-D2): 167
SPOT peptide array binding signal intensity (ScSla1-D3): 82.2
SPOT peptide array binding signal intensity (SpAbp1-D1): 13
SPOT peptide array binding signal intensity (SpBbc1): 4.75
SPOT peptide array binding signal intensity (SpBzz1-D1): 79.5
SPOT peptide array binding signal intensity (SpBzz1-D2): 17
SPOT peptide array binding signal intensity (SpCyk3): 14
SPOT peptide array binding signal intensity (SpHof1): 140
SPOT peptide array binding signal intensity (SpHof1-2): 110
SPOT peptide array binding signal intensity (SpHof1-3): 26.8
SPOT peptide array binding signal intensity (SpHse1): 66
SPOT peptide array binding signal intensity (SpLsb1): 67.8
SPOT peptide array binding signal intensity (SpLsb4): 2610
SPOT peptide array binding signal intensity (SpMyo1): 309
SPOT peptide array binding signal intensity (SpNbp2): 42.5
SPOT peptide array binding signal intensity (SpPex13): 72
SPOT peptide array binding signal intensity (SpRvs167): 1130
SPOT peptide array binding signal intensity (SpSla1-D1-D2): 2
SPOT peptide array binding signal intensity (SpSla1-D3): 28
